Compounds with a hit are over-represented: about 10% of the library has one in this group of screens.
HEK293 tox: Cytotoxic Profiling in HEK 293 Cell Line of Diverse Libraries Using Quantitative High-Throughput Screening. actives 6.6% (n = 94,000). Potency, µM (highest dose often 115 µM), usual class: inhibitors. AID 1345083, 2018. HEK 293 viability, ATP luminescence (CellTiter-Glo), 48-72 h; note: nearly all actives have a fitted effect of over 60% in size
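Viability of HEK 293 cells, plated at 250 cells/well, was judged by cellular ATP after compound treatment for 48 or 72 hr. Luminescence was imaged 10 min after CellTiter-Glo addition at room temperature.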
NPR1 antag: Natriuretic polypeptide receptor (hNpr1) antagonism - Primary qHTS; Atrial natriuretic peptide receptor 1 (Homo sapiens), P16066; Potency, µM (top dose mostly 46.3 µM), actives largely listed as inhibitors; actives 1.6% (n = 76,000); AID 1347048, 2019; HEK293 hNpr1 GloSensor cGMP, ANP-stimulated luminescence; calls by dose curve; note: nearly all actives have a fitted effect of over 60% in size
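HEK293 cells stably expressing human Npr1 and cGMP GloSensor pGS-40F, loaded 2 h with 2% GloSensor reagent, given compound 30 min at room temperature. Luminescence read before and 20 min after 0.1 nM hNppA.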
GPT2 inhibitor: Primary qHTS assay for inhibitors of Glutamate pyruvate transaminase 2 (GPT2); Potency, µM (doses to about 57.7 µM), usual class: inhibitors; Recombinant GPT2, coupled pyruvate oxidase/HRP Amplex Red fluorescence; AID 1671188, 2021; actives 0.25% (n = 100,000); Alanine aminotransferase 2 (Homo sapiens), Q8TD30; note: nearly all actives have a fitted effect of over 60% in size
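Inhibition is scored from Amplex Red fluorescence generated when pyruvate oxidase and HRP act on pyruvate released by GPT2. Reactions contain 10ng/uL enzyme, 250uM a-KG and 2mM L-alanine and run 30 min at room temperature.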
3T3 cytotox: Cytotoxic Profiling in NIH 3T3 Cell Line of Diverse Libraries Using Quantitative High-Throughput Screening. Potency, µM (series often up to 96.7 µM), hits mostly inhibitors. NIH 3T3 viability, CellTiter-Glo ATP luminescence, 48-72 h. actives 4.3% (n = 94,000); note: nearly all actives have a fitted effect of over 55% in size
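Mouse fibroblast NIH 3T3 cells, 400 per well, received compound via pintool and were incubated for 48 or 72 hr prior to CellTiter-Glo ATP luminescence measurement.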
FLuc inh: Firefly luciferase inhibition profiling of diverse chemical library using quantitative high-throughput screening; Luciferin 4-monooxygenase (Photinus pyralis), P08659; purified P. pyralis luciferase, luminescence, biochemical; Potency, µM (series often up to 115 µM), most hits filed as inhibitors; actives 2.5% (n = 76,000); note: nearly all actives have a fitted effect of over 65% in size
Target sequence (P08659 whole entry, looked up): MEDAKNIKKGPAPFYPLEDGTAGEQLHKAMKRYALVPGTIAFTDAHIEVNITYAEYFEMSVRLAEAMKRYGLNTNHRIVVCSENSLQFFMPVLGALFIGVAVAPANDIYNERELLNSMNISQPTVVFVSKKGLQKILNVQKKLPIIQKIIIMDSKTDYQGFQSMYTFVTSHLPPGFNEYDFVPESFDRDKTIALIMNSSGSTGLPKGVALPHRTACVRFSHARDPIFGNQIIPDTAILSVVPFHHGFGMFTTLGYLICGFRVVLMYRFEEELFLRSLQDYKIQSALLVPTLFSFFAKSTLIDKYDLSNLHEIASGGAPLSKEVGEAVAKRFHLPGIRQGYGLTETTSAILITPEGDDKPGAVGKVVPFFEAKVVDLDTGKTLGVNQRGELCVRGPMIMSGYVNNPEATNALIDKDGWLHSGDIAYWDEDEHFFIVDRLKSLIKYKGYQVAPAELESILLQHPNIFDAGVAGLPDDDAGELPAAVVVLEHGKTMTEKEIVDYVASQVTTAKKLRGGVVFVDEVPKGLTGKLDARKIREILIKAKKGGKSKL
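Purified 10nM P. pyralis luciferase with 10uM D-luciferin and 10uM ATP in 50mM Tris acetate pH 7.5, 10mM Mg acetate, 0.01% Tween-20, 0.05% BSA. qHTS titration; luminescence read by CCD imager.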
Large screens that a line does not name were inactive. Unless noted, calls come from the whole dose curve; as a rule, active = well fitted curve in the direction sought with a large enough effect; inconclusive = small, poorly fitted or top-dose-only effect, or another doubt; inactive = no such curve, though single readings can be large; an effect the other way counts as inactive or inconclusive.

O=C(NCCc1ccccc1)C1CCCCN1Cc1ccc(-c2cccs2)cc1 (stereo not given)	HEK293 tox inconclusive, 3T3 cytotox 45µM (no result: NPR1 antag, FLuc inh)
Cc1ccc(C(=O)N2CCC3(CCC3N3CCOCC3)CC2)s1 (stereo not given)	none (no result: NPR1 antag, FLuc inh)
Cc1cccc(N2Cc3c(ncnc3N3CCN(c4ncccn4)CC3)N(C)CC2=O)c1	none (no result: NPR1 antag, FLuc inh)
COc1ccc(C(=O)N2CCCC(C(=O)N3CCCC(c4nc5ncccc5[nH]4)C3)C2)cc1 (stereo not given)	3T3 cytotox inconclusive (no result: NPR1 antag, FLuc inh)
O=C(NC1CC1)C1CCCCN1Cc1ccc(-c2cccs2)cc1 (stereo not given)	HEK293 tox 45µM, 3T3 cytotox inconclusive (no result: NPR1 antag, FLuc inh)
Cc1noc(C)c1[S+](=O)([O-])N1CCN(CCCn2nc3n(c2=O)CCCC3)CC1	none (no result: NPR1 antag, GPT2 inhibitor, FLuc inh)
CCOc1cccc(CNC(=O)c2c(OCC(C)C)cc(=O)n3c2CCCCC3)c1	HEK293 tox inconclusive
O=C(c1ccoc1)N1CCCC(CN2CCCC2)CC1 (stereo not given)	none
COc1cccc(-c2ccc(CN3CCCC(NC(=O)c4ccccc4Cl)C3)cc2)c1 (stereo not given)	HEK293 tox 20µM, 3T3 cytotox 28µM (no result: NPR1 antag, FLuc inh)
COc1ccc(CN2CC3(C2)C(=O)N(Cc2cccc(Cl)c2)C(=O)[C@@H]2C[C@@H](O)CN23)c2ccccc12	HEK293 tox inconclusive, GPT2 inhibitor inconclusive, 3T3 cytotox inconclusive
COCCNC(=O)Cc1c[nH]c2ncc(-c3ccc(OC)cc3)cc12	HEK293 tox inconclusive, GPT2 inhibitor inconclusive, 3T3 cytotox 22.4µM, FLuc inh inconclusive
CN1CCC(Cn2ccc3c(N4CCOCC4)nc(-c4cccc5[nH]ncc45)cc32)CC1	HEK293 tox inconclusive, 3T3 cytotox 44.7µM
CNC(=O)CCn1ncc2cc(OCc3ccccc3-c3c(Cl)cccc3OC)ccc21	HEK293 tox inconclusive, 3T3 cytotox inconclusive
COC1CCN(C(=O)c2coc(COc3ccc(F)cc3Cl)n2)CC1	3T3 cytotox inconclusive
O=C(Nc1ccccc1)O[C@@H]1CO[C@H]2[C@@H]1OC[C@@H]2n1nnnc1SC1CCCC1	HEK293 tox inconclusive, NPR1 antag inconclusive
CO[C@H]1C(=O)N(C(C)C)[C@H]1C1CCN(C(=O)Cn2nc(C(F)(F)F)cc2C)CC1	FLuc inh 35.5µM
Cc1ccccc1C(=O)N1CCCC(C(=O)N2CCC(c3nc4ccncc4[nH]3)C2)C1 (stereo not given)	none (no result: NPR1 antag, FLuc inh)
CCn1c2c(c(=O)n1-c1ccccc1)CCN(Cc1cncc(OC)c1)C2	3T3 cytotox 100µM
CCC(=O)N1CCN(c2nc3c(s2)CC(C(=O)Nc2ccc(C(C)C)cc2)CC3)CC1 (stereo not given)	HEK293 tox 35µM, NPR1 antag inconclusive, 3T3 cytotox inconclusive
O=C([C@H]1CCCN1C(=O)Nc1ccc(Cl)cc1)N1CCCC(c2nc3ccncc3[nH]2)C1 (stereo not given in full)	none (no result: NPR1 antag, FLuc inh)
COc1ccc(-c2cc3c(nc2-c2ccccc2)nc(C(=O)NCCN(C)C)n3C)cn1	HEK293 tox inconclusive, 3T3 cytotox 79µM
CN(C)c1nc2c(c(=O)[nH]1)CCN(Cc1ccc(C(F)(F)F)cc1)CC2	none
Cc1ccc2nc(C3CCN(Cc4ccccc4)CC3)[nH]c(=O)c2c1	none
CCc1cccc(NC(=O)Cn2c(-c3cccc(Cl)c3)nc(C)c(CCO)c2=O)c1	HEK293 tox 39.8µM, 3T3 cytotox inconclusive
CCN1CCN(C(=O)c2nc3sccn3c2-c2cccc(C(F)(F)F)c2)CC1	none (no result: NPR1 antag, FLuc inh)
Cc1ccccc1C(=O)N1CCCN(c2cc(-c3ccc(Cl)cc3)[nH]n2)CC1	HEK293 tox inconclusive, NPR1 antag inconclusive, 3T3 cytotox inconclusive
Cn1ccnc1C(=O)N1CCC(Oc2cccc(F)c2)C1 (stereo not given)	none
Cc1ccccc1NC(=O)C1CCc2nc(N3CCN(C(=O)C(C)C)CC3)sc2C1 (stereo not given)	HEK293 tox 10µM, 3T3 cytotox 35µM
CCc1nc2c(c(-c3ccc(Cl)cc3)n1)CN([S+](=O)([O-])c1cccs1)CC2	none
Cc1ccc(OCc2nc(C3CCCN3C(=O)NCC(C)C)no2)cc1 (stereo not given)	none (no result: NPR1 antag, FLuc inh)
CC(C)C[C@@H]1N[C@H](C(=O)NC2CCC2)Cc2cn(Cc3ccccn3)c3cccc1c23	HEK293 tox 28µM, 3T3 cytotox 35µM
O=C(C1CCCC1)N1CCN(Cc2ccccc2-c2ccccc2F)CC1	HEK293 tox inconclusive, 3T3 cytotox inconclusive (no result: NPR1 antag, FLuc inh)
CCOc1ccccc1CNC(=O)c1c(C)noc1-c1ccc2c(c1)OCO2	HEK293 tox inconclusive, 3T3 cytotox inconclusive
Cc1cc(NC(=O)Cn2c(-c3cccc(Cl)c3)nc(C)c(CCO)c2=O)no1	HEK293 tox inconclusive, 3T3 cytotox inconclusive
COc1ccc2nc(CO[C@H]3CN(C4CCN(C(C)=O)CC4)C[C@H]3F)[nH]c2c1	none
COCCn1c(=O)c2c(n1Cc1ccccc1)CN(C(=O)CCc1ccccn1)CC2	3T3 cytotox inconclusive
COc1cncc(Nc2cnc3ccc(-c4ccc(F)cc4)nn23)c1	HEK293 tox 100µM, GPT2 inhibitor inconclusive, 3T3 cytotox 79.4µM
CCN(CC)C(=O)C[C@@H]1CCNC[C@@H]1Cc1cc(-c2ccc(C(C)(C)C)cc2)on1	HEK293 tox 40µM, 3T3 cytotox 40µM
Cn1cc(-c2cnc3[nH]cc(CC(=O)NCc4ccc5c(c4)OCO5)c3c2)cn1	HEK293 tox inconclusive, 3T3 cytotox inconclusive
COc1ccc2nc([C@H]3CCN(Cc4cccc(OC(F)(F)F)c4)C3)[nH]c2c1	HEK293 tox 100µM, NPR1 antag inconclusive, 3T3 cytotox 89µM, FLuc inh inconclusive
COc1ccc(-c2cnc3[nH]cc(CC(=O)Nc4ccc(F)c(Cl)c4)c3c2)cc1	HEK293 tox inconclusive, GPT2 inhibitor inconclusive, 3T3 cytotox 32µM
O=C(O)CCn1ncc2cc(OC3CCN(C(=O)Oc4ccccc4)CC3)ccc21	3T3 cytotox inconclusive
O=C(Nc1ccc2c(c1)OCCO2)N1CCC(Cc2nncn2Cc2ccccc2)CC1	none (no result: NPR1 antag, FLuc inh)
O=C(Cn1ccn2nc3c(c2c1=O)CCCCC3)Nc1ccccc1F	FLuc inh 45µM
Cc1ccc(OCc2nc(C3CCCN3C(=O)Nc3ccc(C)c(F)c3)no2)cc1 (stereo not given)	HEK293 tox 89.1µM, 3T3 cytotox inconclusive
